# Reference: publication PMC11062922 (Nature Chemical Biology, 2023)
# Like-named read-outs stand apart in the source and are kept apart here.
# Key:
# Parameters in all cases: species or system human, MV4-11 + K-562 + COLO205 + SK-N-BE2 + OVCAR-8
# CDC42 = conditions: read-out: apparent Kd, n = 1
# CSNK2A1;CSNK2A3 = conditions: read-out: apparent Kd; compound concentrations:100 nM and 1000 nM (sheet 'Samples'); n = 1
# CSNK2A2 = conditions: read-out: apparent Kd, n = 1
# NQO2 = conditions: read-out: apparent Kd, n = 1
# PRKD2 = conditions: read-out: apparent Kd; compound concentrations:100 nM and 1000 nM (sheet 'Samples'); n = 1
# PRKD3 = conditions: read-out: apparent Kd; compound concentrations:100 nM and 1000 nM (sheet 'Samples'); n = 1
# CDK16 = conditions: read-out: apparent Kd, n = 1
# DJA1 = test system: T1, DJA1; conditions: read-out: apparent Kd, compound concentrations: 100 nM and 1000 nM (sheet 'Samples'), n = 1
# T1 construct: gene DNAJA1
# GSK3A = conditions: read-out: apparent Kd, n = 1
# GSK3B = conditions: read-out: apparent Kd, compound concentrations: 100 nM and 1000 nM (sheet 'Samples'), n = 1
# PDXK = conditions: read-out: apparent Kd; compound concentrations: 100 nM and 1000 nM (sheet 'Samples'), CATDS: 0.14245217988019501; n = 1
# HSP90AA1 = conditions: read-out: apparent Kd; compound concentrations: 100 nM and 1000 nM (sheet 'Samples'), CATDS: 0.12399635685572399; n = 1
# HSP90B1 = conditions: read-out: apparent Kd; compound concentrations: 100 nM and 1000 nM (sheet 'Samples'), CATDS: 0.12934168659945999; n = 1
# HSPE1 = conditions: read-out: apparent Kd; compound concentrations: 100 nM and 1000 nM (sheet 'Samples'), CATDS: 0.19606542414911901; n = 1
# PGK1 = conditions: read-out: apparent Kd; compound concentrations: 100 nM and 1000 nM (sheet 'Samples'), CATDS: 0.21364088639266299; n = 1
# PKM = conditions: read-out: apparent Kd; compound concentrations: 100 nM and 1000 nM (sheet 'Samples'), CATDS: 0.14448823643602399; n = 1
# CDK17 = conditions: read-out: apparent Kd, n = 1
# CDK10 = conditions: read-out: apparent Kd; compound concentrations:100 nM and 1000 nM (sheet 'Samples'); n = 1
# CDK1 = conditions: read-out: apparent Kd; compound concentrations:100 nM and 1000 nM (sheet 'Samples'); n = 1
# CDK2 = conditions: read-out: apparent Kd, n = 1
# CDK4 = conditions: read-out: apparent Kd; compound concentrations:100 nM and 1000 nM (sheet 'Samples'); n = 1
# CDK5 = conditions: read-out: apparent Kd; compound concentrations:100 nM and 1000 nM (sheet 'Samples'); n = 1
# CDK6 = conditions: read-out: apparent Kd, n = 1
# CDK7 = conditions: read-out: apparent Kd; compound concentrations:100 nM and 1000 nM (sheet 'Samples'); n = 1
# CDK9 = conditions: read-out: apparent Kd, n = 1
# ICK = conditions: read-out: apparent Kd; compound concentrations:100 nM and 1000 nM (sheet 'Samples'); n = 1
# SLK = conditions: read-out: apparent Kd; compound concentrations:100 nM and 1000 nM (sheet 'Samples'); n = 1
# CDKL5 = conditions: read-out: apparent Kd, n = 1
# CLK4 = conditions: read-out: apparent Kd; compound concentrations:100 nM and 1000 nM (sheet 'Samples'); n = 1
# TGFBR2 = conditions: read-out: apparent Kd; compound concentrations:100 nM and 1000 nM (sheet 'Samples'); n = 1
# DYRK1A = conditions: read-out: apparent Kd; compound concentrations: 100 nM and 1000 nM (sheet 'Samples'), CATDS: 8.3758685626984103E-2; n = 1
# SMG1 = conditions: read-out: apparent Kd; compound concentrations: 100 nM and 1000 nM (sheet 'Samples'), CATDS: 7.6423635677126206E-2; n = 1
# CSNK1A1 = conditions: read-out: apparent Kd; compound concentrations:100 nM and 1000 nM (sheet 'Samples'); n = 1
# CSNK1D = conditions: read-out: apparent Kd; compound concentrations:100 nM and 1000 nM (sheet 'Samples'); n = 1
# CSNK1E = conditions: read-out: apparent Kd; compound concentrations:100 nM and 1000 nM (sheet 'Samples'); n = 1
# ERBB3 = conditions: read-out: apparent Kd; compound concentrations:100 nM and 1000 nM (sheet 'Samples'); n = 1
# MAPK14 = conditions: read-out: apparent Kd; compound concentrations:100 nM and 1000 nM (sheet 'Samples'); n = 1
# MAPKAPK2 = conditions: read-out: apparent Kd; compound concentrations:100 nM and 1000 nM (sheet 'Samples'); n = 1
# RAB14 = conditions: read-out: apparent Kd; compound concentrations:100 nM and 1000 nM (sheet 'Samples'); n = 1
# MELK = conditions: read-out: apparent Kd; compound concentrations:100 nM and 1000 nM (sheet 'Samples'); n = 1
# MYLK3 = conditions: read-out: apparent Kd; compound concentrations:100 nM and 1000 nM (sheet 'Samples'); n = 1
# NUAK1 = conditions: read-out: apparent Kd; compound concentrations:100 nM and 1000 nM (sheet 'Samples'); n = 1
# PRKAG1 = conditions: read-out: apparent Kd; compound concentrations:100 nM and 1000 nM (sheet 'Samples'); n = 1
# [1] = compound concentrations:100 nM and 1000 nM (sheet 'Samples')
smiles,measurement,setting,value
Cc1cccc(-c2nc(Nc3cccc(C(N)=O)c3)c3ccccc3n2)n1 [GW876019X],potency estimated from few doses,CDC42; [1],2080 nM
same,potency estimated from few doses,CSNK2A1;CSNK2A3,1510 nM
same,potency estimated from few doses,CSNK2A2; [1],2230 nM
same,potency estimated from few doses,NQO2; [1],1160 nM
same,potency estimated from few doses,PRKD2,739 nM
same,potency estimated from few doses,PRKD3,1510 nM
Cn1cc(C2=C(c3cccc(Br)c3)C(=O)NC2=O)c2ccccc21 [RO0317625-000],potency estimated from few doses,"CDK16; compound concentrations: 100 nM and 1000 nM (sheet 'Samples'), CATDS: 0.11881037811930099",2310 nM
same,potency estimated from few doses,DJA1; CATDS: 0.17087221308304101,881 nM
same,potency estimated from few doses,"GSK3A; compound concentrations: 100 nM and 1000 nM (sheet 'Samples'), CATDS: 0.21400406250920001",574 nM
same,potency estimated from few doses,GSK3B; CATDS: 0.248828524546996,447 nM
same,potency estimated from few doses,"NQO2; compound concentrations: 100 nM and 1000 nM (sheet 'Samples'), CATDS: 0.16613061012500299",935 nM
same,potency estimated from few doses,PDXK,1340 nM
Cn1cc(C2=C(c3c4n(c5ccccc35)CCCC4)C(=O)NC2=O)c2ccccc21 [RO0318259-000],potency estimated from few doses,"CDC42; compound concentrations: 100 nM and 1000 nM (sheet 'Samples'), CATDS: 0.12762221298853901",1480 nM
same,potency estimated from few doses,DJA1; CATDS: 0.11539226669729399,1920 nM
same,potency estimated from few doses,HSP90AA1,1590 nM
same,potency estimated from few doses,HSP90B1,1440 nM
same,potency estimated from few doses,HSPE1,644 nM
same,potency estimated from few doses,PGK1,561 nM
same,potency estimated from few doses,PKM,1130 nM
CCN1CCC(CC(=O)Nc2n[nH]c3nc(-c4cccs4)c(Br)cc23)CC1.O=C(O)[C@H](O)[C@@H](O)C(=O)O [SB-739245-AC],potency estimated from few doses,"CDK16; compound concentrations: 100 nM and 1000 nM (sheet 'Samples'), CATDS: 0.32554244195376097",802 nM
same,potency estimated from few doses,"CDK17; compound concentrations: 100 nM and 1000 nM (sheet 'Samples'), CATDS: 0.31469055739513202",861 nM
same,potency estimated from few doses,"GSK3A; compound concentrations: 100 nM and 1000 nM (sheet 'Samples'), CATDS: 0.36357302595777402",647 nM
COc1ccc(F)cc1C(=O)c1cnc(NC2CCN(S(C)(=O)=O)CC2)nc1N [RO4517872-000],potency estimated from few doses,CDK10,915 nM
same,potency estimated from few doses,CDK16; [1],74.1 nM
same,potency estimated from few doses,CDK17; [1],75.1 nM
same,potency estimated from few doses,CDK1,402 nM
same,potency estimated from few doses,CDK2; [1],62.7 nM
same,potency estimated from few doses,CDK4,1200 nM
same,potency estimated from few doses,CDK5,221 nM
same,potency estimated from few doses,CDK6; [1],1680 nM
same,potency estimated from few doses,CDK7,1460 nM
same,potency estimated from few doses,CDK9; [1],246 nM
same,potency estimated from few doses,ICK,347 nM
same,potency estimated from few doses,SLK,1280 nM
CC(C)COC(=O)c1ccc2c(c1)/C(=C/Nc1ccc(S(N)(=O)=O)cc1)C(=O)N2 [GW416981X],potency estimated from few doses,CDK16; [1],964 nM
same,potency estimated from few doses,CDK2; [1],587 nM
same,potency estimated from few doses,CDKL5; [1],1290 nM
same,potency estimated from few doses,CLK4,1480 nM
same,potency estimated from few doses,CSNK2A1;CSNK2A3,477 nM
same,potency estimated from few doses,CSNK2A2; [1],246 nM
same,potency estimated from few doses,TGFBR2,1860 nM
CCN1CCC(C(=O)Nc2n[nH]c3nnc(-c4cccc(F)c4F)cc23)CC1.Cl [SB-686709-A],potency estimated from few doses,"CDK16; compound concentrations: 100 nM and 1000 nM (sheet 'Samples'), CATDS: 0.11637141533409",199 nM
same,potency estimated from few doses,"CDK17; compound concentrations: 100 nM and 1000 nM (sheet 'Samples'), CATDS: 0.129072520880324",132 nM
same,potency estimated from few doses,"CDK9; compound concentrations: 100 nM and 1000 nM (sheet 'Samples'), CATDS: 8.2181630461084801E-2",1050 nM
same,potency estimated from few doses,"CDKL5; compound concentrations: 100 nM and 1000 nM (sheet 'Samples'), CATDS: 0.15820279930109701",60.5 nM
same,potency estimated from few doses,DYRK1A,937 nM
same,potency estimated from few doses,"GSK3A; compound concentrations: 100 nM and 1000 nM (sheet 'Samples'), CATDS: 0.64867635498298803",0.589 nM
same,potency estimated from few doses,GSK3B; CATDS: 0.38395769159981902,1.75 nM
same,potency estimated from few doses,SMG1,1680 nM
NC(=O)c1ccc(Oc2nccc(-c3c(-c4ccc(F)cc4)ncn3C3CCNCC3)n2)cc1 [SB-242718],potency estimated from few doses,CDC42; [1],922 nM
same,potency estimated from few doses,CSNK1A1,2320 nM
same,potency estimated from few doses,CSNK1D,246 nM
same,potency estimated from few doses,CSNK1E,642 nM
same,potency estimated from few doses,ERBB3,1430 nM
same,potency estimated from few doses,MAPK14,476 nM
same,potency estimated from few doses,MAPKAPK2,18.3 nM
same,potency estimated from few doses,RAB14,1380 nM
Cl.NS(=O)(=O)c1ccc(N/N=C2\C(=O)Nc3cccc(CCc4ccncc4)c32)cc1 [GW352430A],potency estimated from few doses,"CDK2; compound concentrations: 100 nM and 1000 nM (sheet 'Samples'), CATDS: 0.44900253923849898",936 nM
same,potency estimated from few doses,"CDK6; compound concentrations: 100 nM and 1000 nM (sheet 'Samples'), CATDS: 0.29293356798223702",2160 nM
same,potency estimated from few doses,"CSNK2A2; compound concentrations: 100 nM and 1000 nM (sheet 'Samples'), CATDS: 0.29769898154006003",2070 nM
NS(=O)(=O)c1ccc(N/N=C2\C(=O)Nc3ccc(C(=O)NCCc4c[nH]cn4)cc32)cc1 [GW300660X],potency estimated from few doses,CDK16; [1],1010 nM
same,potency estimated from few doses,CLK4,1230 nM
same,potency estimated from few doses,CSNK2A1;CSNK2A3,2310 nM
same,potency estimated from few doses,CSNK2A2; [1],1970 nM
same,potency estimated from few doses,GSK3A; [1],1220 nM
same,potency estimated from few doses,MELK,2180 nM
same,potency estimated from few doses,MYLK3,735 nM
same,potency estimated from few doses,NUAK1,1450 nM
same,potency estimated from few doses,PRKAG1,1480 nM
